NR0B1 inh: DAX1 (NR0B1) inhibitors, primary screen, cell-based, HEK293, Gal4-DAX1, luciferase luminescence | Nuclear receptor subfamily 0 group B member 1 (Homo sapiens), P51843 | HEK293 Gal4-DAX1 luciferase reporter | inhibition, % at 6.75 µM | 0.99% of 340,000 active;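 active = inhibition above the mean over all tested compounds plus 3 SD, cut at about 4.2% in these data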;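 note: 0% = DAX1-transfected cells with DMSO and 100% = empty-vector control cells with DMSO; inhibition shows as a rise in luminescence from relieved DAX1 repression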
Target sequence (P51843 207-470 limits assumed): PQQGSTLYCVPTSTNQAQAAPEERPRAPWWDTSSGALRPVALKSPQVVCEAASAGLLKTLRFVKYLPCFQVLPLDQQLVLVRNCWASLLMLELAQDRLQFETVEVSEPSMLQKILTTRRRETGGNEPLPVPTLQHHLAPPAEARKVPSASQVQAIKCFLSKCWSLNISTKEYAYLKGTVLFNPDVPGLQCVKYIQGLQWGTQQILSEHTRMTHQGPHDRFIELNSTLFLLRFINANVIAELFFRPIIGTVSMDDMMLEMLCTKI
GAA850 FXN act: FXN promoter activators, primary screen, cell-based, luciferase luminescence, HEK293 lucGAA850; HEK293 lucGAA850 FXN promoter luciferase reporter, 24 h; percent of 10 µM SAHA response; AID 540364, 2011; activation, % at 6 µM; 0.56% of 360,000 active;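 active = activation above the average of all compounds screened plus 3 SD, cutoff fixed separately per campaign, cut at about 7.5% in these data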;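 note: 0% = DMSO wells and 100% = 10 µM SAHA wells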
HSF-1 act: HSF-1 activators, primary screen, NIH3T3-HGL cells, MG132 stress, luminescence, single point | NIH3T3-HGL HSF-1 luciferase reporter, 8 h; 100% = twice DMSO control signal | activation, % at 9 µM | 1.7% of 300,000 active;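 active = mean replicate activation of at least 50% with a set share of replicates each reaching 50%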;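 note: 0% = median of the neutral control wells and 100% = twice that signal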
AHR activator: AHR activators, primary screen, cell-based, luminescence, luciferase reporter, human | AHR-responsive luciferase reporter cells | activation, % at 5 µM | 2.5% of 320,000 active | AID 2796, 2010; in the data active = activation above about 47%;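 note: 0% = vehicle wells and 100% = reference agonist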
HSF1 inhib: HSF1 inhibitors in luciferase reporter cells, primary screen, cell-based, NIH3T3, luminescence | 0.77% of 300,000 active | NIH3T3-HGL HSE-luciferase, MG132-induced, luminescence 8 h; active compounds read low | AID 2098, 2009 | activity change, negative = inhibition, % at 7.5 µM (by protocol);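 active = more than half of replicate wells show activity change below -50%, luminescence cut by over half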;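 note: luciferase reports HSF-1 transcriptional activity via heat shock element; 0% = median of DMSO wells and -100% = zero luminescence signal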
GAA30 counter: GAA30 FXN promoter activators, confirmation, counter-screen for GAA850 frataxin promoter activator project, cell-based, luminescence, HEK293, lucGAA30, triplicate. activation, % at 6 µM. shares compounds with GAA850 FXN act. HEK293 lucGAA30 FXN promoter luciferase, 24 h; DMSO = 0%, 5 µM ipriflavone = 100%. 66% of 1,900 active. AID 588350, 2011;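 active = mean activation above the mean of solvent-only control wells plus 3 SD, cut at about 22% in these data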;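 note: counterscreen of GAA850 promoter hits where activity marks nonselective or luminescence artifacts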
FXN GAA850 conf: FXN GAA850 promoter activators in reporter cells, confirmation, cell-based, luminescence, HEK293 lucGAA850, triplicate. shares compounds with GAA850 FXN act. HEK293 lucGAA850 FXN promoter luciferase reporter, 24 h; 100% = activation by SAHA. activation, % at 6 µM. 86% of 1,900 active. AID 588351, 2011;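 active = mean activation above a set limit taken from the primary screen, cut at about 8% in these data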;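 note: 0% = DMSO wells and 100% = 10 µM SAHA wells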
Active calls of the source: *; nt = no result shown. Only some compounds are listed: those with a hit (about 5.4% of all), similar ones and a draw of the others.

SMILES	NR0B1 inh	GAA850 FXN act	HSF-1 act	AHR activator	HSF1 inhib	GAA30 counter	FXN GAA850 conf
Cc1ccccc1Nc1nc(N)nc(CSc2nc3ccccc3s2)n1	-1	4	39	39	21	nt	nt
O=C(NC1CCCC1)c1cc2ccccc2o1	2	4	-3	5	-5	nt	nt
O=c1cc(-c2ccccc2)[nH]c2ccccc12	1	4	5	3	-11	nt	nt
CCOc1ccc(NC(=O)c2cn(-c3ccc(OCC)cc3)c(=O)c3cc(OC)c(OC)cc23)cc1	-2	-2	-18	-2	-5	nt	nt
CCC(C)N(CCNC(=O)c1ccc2c(c1)NC(=O)c1ccccc1S2)C1CCCCC1 (stereo unspecified)	1	11*	1	-2	-8	18	11*
COc1ccc(NC(=O)Cc2ccc(C)cc2)c([N+](=O)[O-])c1	-1	5	19	11	5	nt	nt
COC(=O)c1c(-c2ccccc2)csc1NC(=O)c1ccco1	0	11*	74*	-1	35	110*	45*
O=C(NCCN1CCOCC1)NC1(C(F)(F)F)Oc2ccc(Cl)cc2O1 (stereo unspecified)	0	15*	35	0	7	36*	20*
COC(=O)c1c(-c2cccs2)csc1NC(=O)c1cccnc1	3	9.8*	nt	-3	nt	69*	26*
CCOC(=O)c1sc(-c2ccc(OC)cc2)cc1N	3	9.7*	46	-1	17	109*	30*
COc1cc(C2C(c3ccccc3)C(c3cc(OC)cc(=O)o3)C2c2ccccc2)oc(=O)c1 (stereo unspecified)	1	-3	nt	nt	nt	nt	nt
CC(=O)Nc1ccc(NC2=C(Cl)C(=O)c3ccccc3C2=O)cc1	nt	nt	24	nt	15	nt	nt
COc1ccc(-c2noc(-c3ccccc3Cl)n2)cc1OC	5.1*	8.6*	23	8	15	112*	40*
Cn1c2ccccc2c2cc(/C=C(\NC(=O)c3ccccc3)C(=O)O)ccc21	1	3	nt	13	nt	nt	nt
O=c1c2ccccc2[nH]c2ccc(O)cc12	0	8.2*	4	12	-7	39*	18*
C=CCn1c(SCC)nc2sc3c(c2c1=O)CCc1ccccc1-3	1	3	4	18	-4	nt	nt
Cc1ccc(Nc2nc(N)nc(CSc3nc4ccccc4s3)n2)cc1	-1	11*	18	18	13	40*	22*
COc1ccc(C(=O)/C=C/C(=O)N(CC(=O)NC2CCCCC2)Cc2ccccc2)c(O)c1	-3	7.6*	170*	nt	132	-88	-23
CCOC(=O)c1sc(=NC(=O)c2ccccc2Br)n(C)c1C	1	11*	39	3	26	106*	29*
CCOC(=O)C1=C(C)NC(=O)NC1/C=C/c1ccccc1OC (stereo unspecified)	1	4	23	4	13	nt	nt
CN1CCN(C(=O)c2ccc(CS(=O)(=O)c3c(Cl)cccc3Cl)o2)CC1	0	1	-9	0	-2	nt	nt
S=C(Nc1ccc2nsnc2c1)N1CCCC1	0	8.3*	75*	3	41	29*	12*
O=C(/C=C/c1ccc([N+](=O)[O-])cc1)c1ccccc(=O)c1O	-6	9.5*	nt	nt	nt	-101	-26
CC1CCCC(C)N1CCCNC(=O)c1ccc2c(c1)NC(=O)c1ccccc1S2 (stereo unspecified)	1	6	-9	0	-4	nt	nt
Cc1c(CCC(=O)NCCCN2CCCC2=O)c(=O)oc2c(C)c(O)ccc12	-1	1	-6	-1	-5	nt	nt
